Experimental data reported in the supplement of paper PMC4840960.
Structures can show the parent of a compound that is named as a salt.

Each compound was assayed on E18 rat cortical neuron-glia co-culture (assay: myelination (MBP fiber length per Olig2+ nucleus), % of 1 µM DAPT response (DMSO = 0) (% of DAPT); higher = more myelination, active = 50 or more). Settings: 5 µM; treatment time: 8 days (DIV5-DIV13).
Outline: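 Four 10X fields in each of duplicate wells were analysed after cultures were fixed in 4 % paraformaldehyde and immunostained for MBP and Olig2, with DAPI as the nuclear counterstain. The cultures were papain-dissociated primary E18 rat cortical co-cultures at 20,000 cells/well on poly-d-lysine/laminin 96-well plates, dosed with library compounds at 1 or 5 µM in myelination medium from DIV5 to DIV13. The myelination readout was continuous straight MBP fiber length per Olig2+ nucleus, with 0.1 % DMSO set to 0 and a 1 µM positive control set to 100.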

myelination, inactive:
O=C(O)COCCN1CCN(C(c2ccccc2)c2ccc(Cl)cc2)CC1 (stereo not given) [Cetirizine] -4.35
CC(C)/N=c1\cc2n(-c3ccc(Cl)cc3)c3ccccc3nc-2cc1Nc1ccc(Cl)cc1 [Clofazimine] -8.06
CC1CCN(CCCC(=O)c2ccc(F)cc2)CC1 [Melperone hydrochloride] -12.5
CCC(=O)O[C@@H]1CC(=O)O[C@H](C)C/C=C/C=C/[C@H](O)[C@H](C)C[C@H](CC=O)[C@H](O[C@@H]2O[C@H](C)[C@@H](O[C@H]3C[C@@](C)(O)[C@@H](OC(=O)CC)[C@H](C)O3)[C@H](N(C)C)[C@H]2O)[C@H]1OC [Midecamycin] 1.11
CCN1CCN(c2cc3c(cc2F)c(=O)c(C(=O)O)cn3C2CC2)CC1 [Enrofloxacin] -19.3
